Consider 63 compounds from the supplement of paper PMC9446081.

Structures are written as SMILES. The campaign covered roughly 39,000 compounds. About 220 (0.56%) showed activity. This is one part of a sample in which actives are shown more often than they occur. Unmarked numbers belong to inactive results.
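Note: Wild-type cells incubated without shaking, value is the mean of two biological replicates.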

This experiment concerns Escherichia coli K-12 BW25113. In words: relative growth (OD600 normalised to plate interquartile mean) (fraction); higher = less growth inhibition, active = 0.2 or less. As to conditions: 50 µM; LB; incubation time: overnight (16-24 h).
For the compound `CCNC(=O)C[C@@H]1CC[C@H]2[C@H](COc3ccc(NS(=O)(=O)c4ccccc4C)cc3C(=O)N2C)O1`, the relative growth is 0.981.
Turning to `Cc1ccc(S(=O)(=O)Nc2ccc3c(c2)CC(=O)N([C@@H](C)CO)C[C@@H](C)[C@H](CN(C)CC2CC2)O3)cc1`, the relative growth was 1.02.
Next, `Cc1ccc(S(=O)(=O)Nc2ccc3c(c2)C(=O)N([C@@H](C)CO)C[C@H](C)[C@H](CN(C)S(C)(=O)=O)OCCCC[C@@H](C)O3)cc1`: 1; `c1ccc(-c2ccnc(-c3cc(-c4ccccc4)ccn3)c2)cc1`: 0.99; `C[C@@H]1CN([C@@H](C)CO)C(=O)CCCn2nncc2CO[C@@H]1CN(C)C(=O)c1ccc(N2CCN(C)CC2)cc1`: 0.987.
Take `C[C@H]1CN([C@@H](C)CO)C(=O)Cc2cc(NS(=O)(=O)c3ccccc3)ccc2O[C@@H]1CN(C)S(C)(=O)=O`: the relative growth was 0.961.
Next, `Cc1noc(C)c1S(=O)(=O)Nc1ccc2c(c1)C(=O)N([C@H](C)CO)C[C@H](C)[C@H](CN(C)Cc1ccncc1)O2`: 0.999.
With `CCCCCCCCCCCCCCCC[N+](C)(C)C` the figure was 0.0755 (active); with `O=C(Cn1cnnn1)NC1C(=O)N2C(C(=O)O)=C(CSc3nncs3)CSC12` (stereo not drawn), 0.0457 (active); with `CC1(C)SC2C(N3C(=O)C(c4ccccc4)NC3(C)C)C(=O)N2C1C(=O)[O-].[K+]` (stereo not drawn), 0.0443 (active).
With `CO[C@H]1/C=C\O[C@@]2(C)Oc3c(C)c(O)c4c(O)c(c(/C=N/N=C/N5CCCCC5)c(O)c4c3C2=O)NC(=O)/C(C)=C\C=C/[C@H](C)[C@H](O)[C@@H](C)[C@@H](O)[C@@H](C)[C@H](OC(C)=O)[C@@H]1C` the figure was 0.65.
On to `C[C@@H]1CN([C@H](C)CO)C(=O)c2cc(NC(=O)Nc3ccc(F)cc3)ccc2O[C@@H](C)CCCCO[C@H]1CN(C)C(=O)Nc1ccc(C(F)(F)F)cc1`, for which the relative growth is 1.
With `Cc1noc(C)c1NC(=O)Nc1cccc2c1O[C@@H](CN(C)Cc1ccc(Oc3ccccc3)cc1)[C@H](C)CN([C@H](C)CO)C2=O` the figure was 0.995.
With `Cc1cn([C@H]2C[C@H](F)[C@@H](CO)O2)c(=O)[nH]c1=O` the figure was 0.276; with `CO/N=C(\C(=O)N[C@@H]1C(=O)N2C(C(=O)O)=C(CSc3nnnn3C)CS[C@H]12)c1csc(N)n1`, 0.0456 (active).
With `CCn1cc(C(=O)O)c(=O)c2cnc(N3CCNCC3)nc21` the figure was 0.05 (active); with `CC(C)(C)CC(C)(C)c1ccc(OCCOCC[N+](C)(C)Cc2ccccc2)cc1.[Cl-]`, 0.0469 (active).
Take `N[C@@H](C(=O)N[C@@H]1C(=O)N2C(C(=O)O)=C(Cl)CS[C@H]12)c1ccccc1`: the relative growth is 0.0303 (active).
Next, `Cc1noc(C)c1NC(=O)Nc1ccc2c(c1)CC(=O)N([C@H](C)CO)C[C@@H](C)[C@H](CN(C)CC1CC1)O2`: 1.02; `Cc1ccc(S(=O)(=O)N(C)C[C@H]2Oc3c(NC(=O)c4cnccn4)cccc3C(=O)N([C@H](C)CO)C[C@@H]2C)cc1`: 0.975.
Take `Clc1ccc2sc(Sc3ccccc3)nc2c1`: the relative growth was 0.985.
For the compound `C[C@@H]1CCCCO[C@H](CN(C)C(=O)Nc2ccccc2)[C@H](C)CN([C@@H](C)CO)C(=O)c2cc(NC(=O)c3ccccc3)ccc2O1`, the relative growth was 0.982.
With `O=C(C[C@H]1C[C@@H]2c3cc(NC(=O)C4CCOCC4)ccc3O[C@@H]2[C@@H](CO)O1)NCc1cc(F)ccc1F` the figure was 0.984; with `CC(=O)Nc1ncc([N+](=O)[O-])s1`, 0.923; with `COc1ccc(S(=O)(=O)Nc2ccc3c(c2)C(=O)N([C@@H](C)CO)C[C@H](C)[C@H](CN(C)S(=O)(=O)c2ccc(F)cc2)O3)cc1`, 1.
Next, `CN(C)CCC=C1c2ccccc2COc2ccccc21.Cl`: 1.03.
`C[C@@H]1CN([C@@H](C)CO)C(=O)Cc2cc(NC(=O)Cc3ccccc3)ccc2O[C@@H]1CN(C)Cc1ccc(Oc2ccccc2)cc1`: the relative growth was 0.987.
Next, `Cc1ccc(S(=O)(=O)N2C[C@@H](O)COC[C@H]3O[C@H](CC(=O)N[C@H]4CCN(Cc5ccccc5)C4)CC[C@@H]32)cc1`: 1.01; `CCCC[P+](CCCC)(CCCC)Cc1ccc(NC(=O)[C@@H](Cc2ccc3ccccc3c2)N=C(NC2CCCCC2)NC2CCCCC2)cc1`: 0.0386 (active).
Next, `CS(=O)(=O)c1ccc(C(O)C(CO)NC(=O)C(Cl)Cl)cc1` (stereo not drawn): 0.375; `CCN1CCN(C(=O)NC(C(=O)NC2C(=O)N3C2SC(C)(C)C3C(=O)[O-])c2ccccc2)C(=O)C1=O.[Na+]` (stereo not drawn): 0.0465 (active); `C[C@@H]1CN([C@@H](C)CO)C(=O)Cc2cc(NC(=O)Nc3ccc(C(F)(F)F)cc3)ccc2O[C@@H]1CN(C)Cc1ccc(C(=O)Nc2ccccc2N)cc1`: 1.
Consider `CCCCCCCCCCCCCCCCCCCC(=O)N[C@H]1CC[C@@]2(C)[C@@H](C1)C[C@@H](O)[C@@H]1[C@@H]2C[C@H](O)[C@]2(C)[C@@H]([C@H](C)CCC(=O)O)CC[C@@H]12`, for which the relative growth is 1.02.
Consider `C[C@@H]1CN([C@H](C)CO)C(=O)c2cc(NC(=O)Nc3cccc4ccccc34)ccc2O[C@@H]1CN(C)C(=O)NC1CCCCC1`, for which the relative growth is 1.
With `CCCC[C@@H](O)c1ccccc1` the figure was 0.992; with `COc1cc(O)cc(OC)c1OC`, 1.1.
Next, `O=C(C[C@H]1C[C@@H]2c3cc(NC(=O)Cc4ccncc4)ccc3O[C@@H]2[C@@H](CO)O1)NCCN1CCCCC1`: 0.983.
With `CCCCCOc1ccc(-c2cc(-c3ccc(C(=O)N[C@H]4C[C@@H](O)[C@@H](O)NC(=O)[C@H]5[C@@H](O)[C@@H](C)CN5C(=O)[C@H]([C@@H](O)CC(N)=O)NC(=O)[C@H]([C@@H](O)[C@@H](O)c5ccc(O)c(OS(=O)(=O)O)c5)NC(=O)[C@H]5C[C@@H](O)CN5C(=O)[C@H]([C@@H](C)O)NC4=O)cc3)no2)cc1` the figure was 0.952.
As for `Cc1cn([C@@H]2C[C@@H](O)[C@H](CO)O2)c(=O)[nH]c1=O`, the relative growth was 0.991.
For `C[C@H](CO)N1C[C@H](C)[C@H](CN(C)C(=O)Nc2ccc3c(c2)OCO3)OCCCC[C@H](C)Oc2ccc(NC(=O)Cc3ccccc3)cc2C1=O`, the relative growth was 0.991.
Consider `COc1cc(N2CCC3(CC2)CNC(=O)CO3)ncn1`, for which the relative growth is 0.968.
With `O=c1[nH]cc(Nc2ccccc2)c(=O)[nH]1` the figure was 1.01; with `COC(=O)CCC(C)C1CCC2C3C(O)CC4CC(O)CCC4(C)C3CC(O)C12C` (stereo not drawn), 1.03; with `CN(C)[C@@H]1C(=O)C(C(=O)NCN2CCCC2)=C(O)[C@@]2(O)C(O)=C3C(=O)c4c(O)cccc4[C@@](C)(O)[C@H]3C[C@@H]12`, 0.516.
`O=C(O)P(=O)(O)O`: the relative growth was 0.0351 (active).
For `CO[C@@H]1CN(C)C(=O)c2cc(NC(=O)c3ccc(F)cc3)ccc2OC[C@@H](C)N(C(=O)CN(C)C)C[C@H]1C`, the relative growth was 0.988.
With `Cc1ccc(S(=O)(=O)N(C)C[C@@H]2Oc3c(NC(=O)c4ccncc4)cccc3C(=O)N([C@@H](C)CO)C[C@H]2C)cc1` the figure was 0.999; with `C[C@@H]1CN([C@H](C)CO)C(=O)c2cc(NS(=O)(=O)c3ccccc3)ccc2O[C@@H]1CN(C)CC1CC1`, 1.
Next, `C[C@H]1CN([C@@H](C)CO)C(=O)c2cc(NC(=O)C3CC3)ccc2O[C@@H]1CN(C)S(=O)(=O)c1cn(C)cn1`: 0.941.
As for `C[C@@H]1CN([C@H](C)CO)C(=O)Cc2cc(NC(=O)Nc3ccc(F)cc3)ccc2O[C@@H]1CN(C)S(C)(=O)=O`, the relative growth is 0.979.
Take `CCc1nc2ccc(C(=O)Nc3cccc(OC)c3)cn2c1N(CC)Cc1cccc(Br)c1`: the relative growth was 1.01.
As to `COC1=C(OC)C(=O)C(CCCCCCCCCC[P+](c2ccccc2)(c2ccccc2)c2ccccc2)=C(C)C1=O`, the relative growth was 0.0727 (active).
`C[C@H](CO)N1C[C@H](C)[C@H](CN(C)Cc2ccc(-c3ccccc3)cc2)Oc2c(NC(=O)c3nc4ccccc4s3)cccc2C1=O`: the relative growth was 1.01.
For `Oc1c(Cl)cc(Cl)c2cccnc12`, the relative growth is 0.111 (active).
With `CCn1cc(C(=O)O)c(=O)c2ccc(C)nc21` the figure was 1.02; with `C[C@H]1CN([C@@H](C)CO)C(=O)Cc2cc(NC(=O)CCN3CCOCC3)ccc2O[C@@H]1CN(C)Cc1ccccc1`, 1.01; with `CC1=C(/C=C/C(C)=C/C=C/C(C)=C/C(=O)O)C(C)(C)CCC1`, 0.987.
`COc1ccc(NC(=O)N(C)C[C@H]2Oc3c(NS(=O)(=O)c4cn(C)cn4)cccc3C(=O)N([C@@H](C)CO)C[C@@H]2C)cc1`: the relative growth was 0.995.
As to `Cc1ccc(S(=O)(=O)N(C)C[C@@H]2Oc3ccc(NS(=O)(=O)c4cccs4)cc3CC(=O)N([C@H](C)CO)C[C@H]2C)cc1`, the relative growth was 1.
With `C/C=C/C1=C(C(=O)O)N2C(=O)[C@@H](NC(=O)[C@H](N)c3ccc(O)cc3)[C@H]2SC1` the figure was 0.876; with `O=C(OC(C(F)(F)F)C(F)(F)F)N1CCN(Cc2ccc(C(F)(F)F)cc2N2CCCC2)CC1`, 0.994; with `O=C(C[C@@H]1CC[C@@H](NS(=O)(=O)c2ccc(F)cc2)[C@@H](CO)O1)N1CCC(Cc2ccccc2)CC1`, 0.987.
Next, `Cn1nc(-c2ccccn2)nc2c(=O)n(C)c(=O)nc1-2`: 0.933.
